Screens as filed in PubChem BioAssay.
SW480 rerep – induces DNA re-replication in SW480 colon adenocarcinoma cells; Potency, µM (titrated, usually from 46.1 µM), inactives show at the highest dose re-replication activation, most hits filed as activators; 340,000 tested, 1.8% active; SW480 DNA re-replication, Hoechst DNA content imaging, 48 h; further: % of control where 0% means no effect; nearly all actives have a fitted effect of over 55% in size
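250 cells/well; 23 nL cpd via pin tool; 48 hr, 37 C, 5% CO2; Hoechst 40 min; imager read of total nuclear intensity, ex 405/em 500-530 nm.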
Gal4-VP16 FLuc – Gal4-VP16 reporter inhibition counter-screen; AID 2546; Potency, µM (titrated, usually from 53.6 µM), inactives show at the top dose activity, negative = inhibition, hits mostly inhibitors; Drosophila S2 Gal4-VP16 UAS-luciferase, luminescence, 20 h; 310,000 tested, 3.5% active;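 further: Gal4-VP16 expression switched on by copper sulfate through the metallothionein promoter; on the % scale 0 is the no-effect control and ±100 the full control effect; nearly all actives have a fitted effect of over 50% in size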
KB-3-1 cytotox – KB-3-1 parental cell cytotoxicity; KB-3-1 viability, CellTiter-Glo ATP luminescence, 72 h; Potency, µM (series often up to 46.1 µM), most hits filed as cytotoxic; 400,000 tested, 1.4% active; further: on the % scale 0 is the no-effect control and ±100 the full control effect; nearly all actives have a fitted effect of over 60% in size
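Viability of parental KB-3-1 cells, measured by CellTiter-Glo luminescence, followed a 72 h incubation at 37 °C with pinned compounds in phenol-red-free DMEM containing 10% FBS.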
KB-V1 MDR tox – kills drug-selected multidrug resistant KB-V1 cells. Potency, µM (series often up to 46.1 µM), most hits filed as cytotoxic. 400,000 tested, 3.4% active. KB-V1 MDR cells viability, CellTiter-Glo, 72 h; further: on the % scale 0 is the no-effect control and ±100 the full control effect; nearly all actives have a fitted effect of over 60% in size
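Potencies derive from concentration-effect curves fitted to normalized luminescence (CellTiter-Glo) of KB-V1 cells treated for 72 h at 37 degrees C in phenol-red-free DMEM containing 10% FBS.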
RORgamma inh – blocks mouse ROR gamma transcriptional activity | Drosophila S2 Gal4-RORgamma UAS-luciferase reporter, 20 h | 310,000 tested, 5.4% active | Potency, µM (doses to about 53.6 µM), inactives show at the top dose activity change, negative = inhibition, most hits filed as inhibitors | P51450; further: on the % scale 0 is the no-effect control and ±100 the full control effect; nearly all actives have a fitted effect of over 60% in size
Target sequence (P51450 whole entry, looked up, the tested form may be a part): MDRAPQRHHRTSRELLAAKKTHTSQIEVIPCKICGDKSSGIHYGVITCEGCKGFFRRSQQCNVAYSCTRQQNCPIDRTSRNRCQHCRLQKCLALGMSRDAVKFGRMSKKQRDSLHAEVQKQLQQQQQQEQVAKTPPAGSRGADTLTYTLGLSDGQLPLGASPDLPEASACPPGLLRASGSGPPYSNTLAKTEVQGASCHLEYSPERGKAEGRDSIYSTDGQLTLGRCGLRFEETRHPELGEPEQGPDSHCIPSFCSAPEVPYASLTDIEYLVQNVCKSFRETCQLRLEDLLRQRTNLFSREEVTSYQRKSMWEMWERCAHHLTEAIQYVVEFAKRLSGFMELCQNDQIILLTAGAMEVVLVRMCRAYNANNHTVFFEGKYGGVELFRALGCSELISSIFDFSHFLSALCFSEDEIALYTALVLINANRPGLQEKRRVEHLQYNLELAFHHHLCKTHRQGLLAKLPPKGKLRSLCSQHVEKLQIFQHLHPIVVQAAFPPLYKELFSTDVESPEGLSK
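Drosophila Schneider cells stably carrying a metallothionein-driven Gal4 DBD–ROR gamma fusion and a UAS-Photinus luciferase reporter were exposed to compound for 1 hr, then induced with copper sulfate (700 uM final) for 20 hr at ambient temperature before luminescence reading.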
MCF10A rerep – inducers of DNA re-replication in MCF 10A breast cells | MCF 10A DNA re-replication, Hoechst nuclear intensity, 48 h | Potency, µM (top dose mostly 46.1 µM), without a hit: at the top dose activity, positive = re-replication, usual class: activators | 350,000 tested, 2.9% active; further: % of control where 0% means no effect; nearly all actives have a fitted effect of over 50% in size
Numbers without * were called inactive; ! = not confirmed by another sample; [ ] = another dose, or the depositor's remark. A selection: hits, their analogues and other compounds. The true share with any hit is near 10%. The call rests on the fitted dose curve; in most records, active means well fitted curve in the direction sought with a large enough effect; inconclusive means small, poorly fitted or top-dose-only effect, or another doubt; inactive means no such curve, though single readings can be large; an effect the other way counts as inactive or inconclusive. Potency means the concentration at half of the fitted maximal effect.

`COC(=O)c1ccc(COC(=O)CNC(=O)c2ccc(C)s2)cc1` gave SW480 rerep 0.1%, KB-3-1 cytotox inactive, KB-V1 MDR tox inactive and MCF10A rerep -2.1%.
For CCCCNC(=S)N(C)/N=C/c1c(F)cccc1F the results were SW480 rerep -2.1%, Gal4-VP16 FLuc 5.8%, KB-3-1 cytotox inactive, KB-V1 MDR tox inactive, RORgamma inh -41.9% and MCF10A rerep 3.9%.
For COc1ccc(CNC(=O)c2cc3c(=O)n(Cc4ccc(OC)cc4)ccc3nc2C)cc1 the results were KB-3-1 cytotox 2.59µM* and KB-V1 MDR tox inactive.
Cc1cccc(CS(=O)(=O)c2ncc(Cl)c(C(=O)NCc3ccccc3)n2)c1 was read as SW480 rerep inconclusive, Gal4-VP16 FLuc 3.16µM*, KB-3-1 cytotox inactive, KB-V1 MDR tox inactive, RORgamma inh 5.62µM* and MCF10A rerep 13µM*.
Fc1ccc2nc(Nc3nc4c(F)cc(F)cc4s3)sc2c1 was read as SW480 rerep 1.3%, Gal4-VP16 FLuc 6.31µM*, KB-3-1 cytotox inconclusive, KB-V1 MDR tox inconclusive, RORgamma inh 8.91µM* and MCF10A rerep 14.6µM*.
CCOC(=O)c1c(-c2ccccc2)csc1NC(=O)CCN1C(=O)c2ccccc2C1=O was read as SW480 rerep 7.1%, Gal4-VP16 FLuc -5.0%, KB-3-1 cytotox inactive, KB-V1 MDR tox inactive, RORgamma inh 24.9% and MCF10A rerep 28.3%.
Screening CC(C)n1c(-c2ccc(C(C)(C)C)cc2)n[nH]c1=S returned SW480 rerep 3.8%, Gal4-VP16 FLuc 10µM*, KB-3-1 cytotox inactive, KB-V1 MDR tox inactive, RORgamma inh 4.47µM* and MCF10A rerep -3.7%.
Screening CN1CCN(CC(=O)N2c3ccccc3C(C)(c3ccccc3)CC2(C)C)CC1 (stereo not drawn) returned SW480 rerep 20.6µM*, Gal4-VP16 FLuc -2.9%, KB-3-1 cytotox inconclusive, KB-V1 MDR tox inconclusive, RORgamma inh inconclusive and MCF10A rerep inconclusive.
For CC(=O)Nc1nc(-c2ccccc2)c(-c2ccccc2)o1 the results were SW480 rerep -0.3%, Gal4-VP16 FLuc inconclusive, KB-3-1 cytotox inactive, KB-V1 MDR tox inactive, RORgamma inh 12.6µM* and MCF10A rerep -4.2%.
O=C(/C=C/N1CCOCC1)c1ccc(-c2ccccc2)cc1 was read as SW480 rerep 14.6µM*, Gal4-VP16 FLuc -10.9%, KB-3-1 cytotox inactive, KB-V1 MDR tox inconclusive, RORgamma inh 13.8% and MCF10A rerep 9.1%.
Screening CCCCCCCCC(=O)NNC(=O)c1c(O)c2ccccc2n(CC)c1=O returned SW480 rerep 15.9%, Gal4-VP16 FLuc -2.1%, KB-3-1 cytotox inactive, KB-V1 MDR tox inconclusive, RORgamma inh -11.0% and MCF10A rerep inconclusive.
`CS(=O)(=O)N(CC(=O)NCCSC1CCCCC1)c1ccc2c(c1)OCO2` gave SW480 rerep 10.6%, Gal4-VP16 FLuc -0.6%, KB-3-1 cytotox inactive, KB-V1 MDR tox 18.4µM*, RORgamma inh 18.9% and MCF10A rerep 8.5%.
For COc1cccc(CNCc2cccc(OC)c2O)c1O the results were SW480 rerep -2.0%, KB-3-1 cytotox inactive, KB-V1 MDR tox 18.4µM* and MCF10A rerep -0.8%.
`CO[C@@H]1CN(C)C(=O)c2cc(NS(=O)(=O)c3ccc(C)cc3)ccc2OC[C@H](C)N(Cc2nccs2)C[C@H]1C` gave KB-3-1 cytotox inactive and KB-V1 MDR tox inactive.
Screening COc1cccc(-c2nccc(NCc3ccc(OC)cc3OC)n2)c1 returned Gal4-VP16 FLuc -10.7% and RORgamma inh 102.0%.
For CN1CCc2c(sc(NC(=O)c3ccc(S(=O)(=O)N4CCCCCC4)cc3)c2C(N)=O)C1 the results were SW480 rerep 16.7%, Gal4-VP16 FLuc inconclusive, KB-3-1 cytotox inactive, KB-V1 MDR tox 20.6µM*, RORgamma inh inconclusive and MCF10A rerep 16.4µM*.
Screening CNC(=S)NNC(=O)Cc1ccccc1 returned SW480 rerep 1.8%, Gal4-VP16 FLuc 8.7%, KB-3-1 cytotox inactive, KB-V1 MDR tox inactive, RORgamma inh -22.0% and MCF10A rerep 6.4%.
For CC1CCC2C(=O)N(c3ccc(C(=O)Oc4cccc5cccnc45)cc3)C(=O)C2C1 (stereo not drawn) the results were SW480 rerep 17.3%, Gal4-VP16 FLuc 3.16µM*, KB-3-1 cytotox inactive, KB-V1 MDR tox inactive, RORgamma inh 6.31µM* and MCF10A rerep inconclusive.
`Cc1ccc(CC2CC(=O)N(c3nc4ccccc4n3C)C2=O)cc1` (stereo not drawn) gave SW480 rerep -2.9%, Gal4-VP16 FLuc inconclusive, KB-3-1 cytotox inactive, KB-V1 MDR tox inactive, RORgamma inh 12.6µM* and MCF10A rerep 5.6%.
For C/C(=N\NC(=O)c1ccc(Cl)c(Cl)c1)c1ccccn1 the results were SW480 rerep inconclusive, Gal4-VP16 FLuc 0.0028µM*, KB-3-1 cytotox inconclusive, KB-V1 MDR tox inactive, RORgamma inh 0.0891µM* and MCF10A rerep -24.1%.
Screening CCCOc1ncnc2c1[nH]c1ccc(OC)cc12 returned SW480 rerep 20.4%, Gal4-VP16 FLuc -10.2%, KB-3-1 cytotox inconclusive, KB-V1 MDR tox 14.6µM*, RORgamma inh -11.6% and MCF10A rerep 8.5%.
For O=S(=O)(c1ccc(N2CCN(Cc3ccccc3)CC2)nc1)N1CCCC1 the results were SW480 rerep -3.8%, KB-3-1 cytotox inconclusive, KB-V1 MDR tox inconclusive and MCF10A rerep 21.9%.
Cc1ccc(SC[C@H](Cc2ccccc2)N2CCN(CC(C)C)CCC2=O)cc1 was read as SW480 rerep 0.2%, Gal4-VP16 FLuc 2.9%, KB-3-1 cytotox inactive, KB-V1 MDR tox inactive, RORgamma inh 8.4% and MCF10A rerep inconclusive.
CC(C)=CCC/C(C)=C/CO/N=C1/C[C@@H](O)[C@@H](O)[C@@H]2[C@@H]3C(=O)N(C4CCCCC4)C(=O)[C@H]3CC[C@@H]12 was read as Gal4-VP16 FLuc -12.1%[10 µM] and RORgamma inh -9.5%[10 µM].
`COc1ccc(N2CCN(S(=O)(=O)c3c(C)nc4sc(C)cn4c3=O)CC2)cc1` gave KB-3-1 cytotox inactive and KB-V1 MDR tox inactive.
`Cc1nc2sc(C(c3ccc(Cl)cc3)N3CCOCC3)c(O)n2n1` (stereo not drawn) gave SW480 rerep -1.1%, Gal4-VP16 FLuc 8.1%, KB-3-1 cytotox inactive, KB-V1 MDR tox inactive, RORgamma inh -4.7% and MCF10A rerep inconclusive.
For COc1ccc(C(=O)NC(=S)Nc2ccc(CN3CCCCC3)cc2)cc1Cl the results were SW480 rerep 25.5%, Gal4-VP16 FLuc inconclusive, KB-3-1 cytotox inactive, KB-V1 MDR tox inactive, RORgamma inh 20µM* and MCF10A rerep inconclusive.
`COc1ccc(N2CC(C(=O)N3CCOCC3)CC2=O)cc1` (stereo not drawn) gave SW480 rerep -7.7%, Gal4-VP16 FLuc -1.0%, KB-3-1 cytotox inactive, KB-V1 MDR tox inactive, RORgamma inh 14.6% and MCF10A rerep -14.2%.
Screening S=C(NCCc1ccccc1)Nc1ccccn1 returned SW480 rerep -8.1%, Gal4-VP16 FLuc 3.16µM*, KB-3-1 cytotox inactive, KB-V1 MDR tox 16.4µM*, RORgamma inh 1.12µM* and MCF10A rerep 2.0%.
